Pf growth 48h: P. falciparum growth inhibition at 48 hours (one generation). Potency, µM (highest dose often 28.7 µM), hits mostly inhibitors. P. falciparum luciferase growth in erythrocytes, 48 h. 310,000 compounds, 5.9% hits
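Cell-based growth assay: transgenic P. falciparum expressing firefly luciferase, cultured in red cells within RPMI 1640 containing 0.5% w/v Albumax, 24 mM bicarbonate and gentamycin. A drop in luciferase activity indicates inhibition.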
HCV inh: inhibitors of hepatitis C virus infection; Huh7.5.1 HCVcc-Cre infection, luciferase reporter, 44 h; Potency, µM (highest dose often 41.8 µM), actives largely listed as inhibitors; 340,000 compounds, 3.4% hits; AID 651820
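Seed cells (1,000/well) for 4 h; treat with compound and infect with HCVcc-Cre, moi about 0.5. Incubate 44 h, then detect luciferase activity.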
Pf growth 96h: P. falciparum growth inhibition at 96 hours; P. falciparum luciferase reporter growth, 96 h; Potency, µM (titrated, usually from 28.7 µM), actives largely listed as inhibitors; 320,000 compounds, 6.9% hits; AID 504834
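Infected RBCs, 2% Hct / 0.05% parasitemia final; luciferase-reporter P. falciparum; cpd 96 h, 37 C, 5% CO2; luciferase detection reagent; luminescence.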
SARS PLP yeast: inhibitors of SARS-CoV papain-like protease in yeast | 330,000 compounds, 0.19% hits | AID 485353 | Potency, µM (titrated, usually from 32.9 µM), usual class: activators | S. cerevisiae expressing SARS-CoV PLpro, growth rescue; calls by dose curve; note: nearly all actives have a fitted effect of over 55% in size
AMA1-RON2 inh: disrupts binding of P. falciparum AMA1 to RON2; AID 720542; 360,000 compounds, 0.2% hits; AlphaScreen AMA1-biotinylated RON2 peptide binding; Potency, µM (series often up to 58.2 µM), hits mostly inhibitors; note: nearly all actives have a fitted effect of over 45% in size
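AMA1 (3D7) with his tag at 25 nM final met compounds first, then biotinylated RON2 peptide at 25 nM; detection used donor plus acceptor beads, 10 µg/mL apiece, read by AlphaScreen after 30 min at room temperature.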
NS1 function inh: influenza NS1 inhibition | 270,000 compounds, 0.4% hits | AID 2326 | Potency, µM (titrated, usually from 46.1 µM); calls by dose curve; note: actives are rising curves; nearly all actives have a fitted effect of over 50% in size
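OD600 was taken as the measure of yeast growth restored by compound in an NS1-expressing S. cerevisiae strain. Cells had been washed out of glucose medium and diluted 1:100 into galactose -URA medium, pH 6.0.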
Each line names hits and unclear results; the compound was inactive in the other large screens. Compounds with a hit are over-represented: about 12% of the library has one in this group of screens. Unless noted, calls come from the whole dose curve; as a rule, active = well fitted curve in the direction sought with a large enough effect; inconclusive = small, poorly fitted or top-dose-only effect, or another doubt; inactive = no such curve, though single readings can be large; an effect the other way counts as inactive or inconclusive.

COc1cccc(C2CC(c3cccs3)=NN2C(=O)CSc2nc3ccccc3s2)c1OC (stereo unspecified)	Pf growth 48h inconclusive, HCV inh inconclusive, Pf growth 96h 7.4µM, NS1 function inh inconclusive
CCCCNC(=O)Nc1c(C(=O)OCC)[nH]c2ccccc12	Pf growth 96h 8.3µM
Cc1cc(CN(C)Cc2c(C(=O)N3CCCCCCC3)nc3ccc(Cl)cn23)n[nH]1	Pf growth 48h inconclusive, Pf growth 96h inconclusive
CCC1OC(=O)CC(O)C(C)[C@@H](O[C@@H]2OC(C)[C@H](O[C@@H]3C[C@@](C)(O)C(O)C(C)O3)C(N(C)C)C2O)[C@H](CC=O)CC(C)C(=O)/C=C/C(C)=C/[C@@H]1COC1OC(C)C(O)C(OC)[C@@H]1OC (stereo partly specified)	Pf growth 48h inconclusive, Pf growth 96h 0.76µM (no result: HCV inh, SARS PLP yeast, AMA1-RON2 inh, NS1 function inh)
Cc1ccc2[nH]c(=O)c(CN(Cc3ccc4c(c3)OCO4)Cc3nnnn3Cc3ccco3)cc2c1	Pf growth 48h inconclusive, HCV inh inconclusive, NS1 function inh inconclusive (no result: Pf growth 96h)
CC(C)OC(=O)c1ccc(NC(=O)CSc2nc3ncccc3[nH]2)cc1	HCV inh 11µM, Pf growth 96h inconclusive
CC[C@]12c3[nH]c4ccc(OC)cc4c3CCN1C(=O)C(CC(=O)NCCc1ccccn1)C[C@@H]2C(=O)N1CCN(C(=O)c2ccco2)CC1 (stereo partly specified)	none (no result: Pf growth 48h, Pf growth 96h, NS1 function inh)
Cc1cc(C)c(C)c(S(=O)(=O)NCC(=O)N2CCCC2)c1C	none
O=C(N/N=C/C1CC2C=CC1C2)c1ccccc1O (stereo unspecified)	none
COc1ccc(N(CC(=O)NCc2ccc(F)cc2)C(=O)c2snc(C(N)=O)c2N)cc1	HCV inh inconclusive, SARS PLP yeast 15.8µM
CCCCc1ccc(Nc2nc(CCC)cc(=O)[nH]2)cc1	Pf growth 48h 10.4µM (no result: Pf growth 96h)
Cc1cc(OC(=O)c2ccc(S(=O)(=O)N(C)C)cc2)c([N+](=O)[O-])c(=O)[nH]1	none (no result: NS1 function inh)
COc1cccc(-n2c(C)nc3c(cnn3-c3ccc(C)cc3)c2=O)c1	Pf growth 48h inconclusive, HCV inh inconclusive, Pf growth 96h inconclusive
COc1ccc(C2CC(c3ccc4ccccc4c3)=NN2C(=O)CSc2ncccn2)cc1 (stereo unspecified)	Pf growth 48h inconclusive, Pf growth 96h 10µM, NS1 function inh inconclusive
CCOc1ccccc1NC(=O)CSc1nnc(CNC(=O)c2cccs2)o1	none
COc1ccc([C@@H]2[C@@H]3C(=O)N(C(C)(C)C)C(=O)[C@@H]3[C@]3(Cc4ccc(Cl)cc4)C(=O)N(c4cccc(F)c4)C(=O)N23)cc1	Pf growth 48h 5.86µM, Pf growth 96h 9.28µM (no result: NS1 function inh)
CCN(CC)CCCCCCCCOC(=O)c1cc(OC)c(OC)c(OC)c1	Pf growth 48h 9.28µM, HCV inh 0.562µM, Pf growth 96h 10.4µM (no result: SARS PLP yeast)
CCN1C(=O)[C@H]2[C@@H](c3ccc(Cl)cc3)N3C(=O)CN(CC4CC4)C(=O)[C@@]3(Cc3ccccc3)[C@H]2C1=O	none
O=C(Cn1c(=O)n(Cc2ccco2)c(=O)c2c3c(sc21)CCCCC3)Nc1ccccc1	Pf growth 48h inconclusive, Pf growth 96h 11.7µM, NS1 function inh inconclusive
CN(C(=O)COc1ccc(Oc2ccccc2)cc1)C1CCS(=O)(=O)C1 (stereo unspecified)	none
Cc1cc(S(=O)(=O)NCCC2=CCCCC2)ccc1Br	none (no result: NS1 function inh)
FC(F)(F)c1cc(C(F)(F)F)c2ccc(N/N=C/c3ccccc3)nc2n1	Pf growth 96h 0.47µM
C=CCn1c(-c2cccc(OCC)c2)n[nH]c1=S	none
CCC1CCCCN1CC(=O)Nc1cc(C)nn1-c1nc(C)cc(C)n1 (stereo unspecified)	Pf growth 48h 5.2µM, HCV inh inconclusive
NC(=S)NN=C1CCCCCCCCCC1	HCV inh 11.2µM (no result: Pf growth 48h, Pf growth 96h, SARS PLP yeast, NS1 function inh)
Cc1ccc(-c2cc(C(=O)NN3CCOCC3)c3cc(Br)ccc3n2)o1	Pf growth 96h 5.2µM
COC(=O)C/C=C/[C@@H](C)[C@@H](/C=N/O[C@@H](C)c1cn([C@H](CO)Cc2ccccc2)nn1)NS(=O)(=O)c1ccc(C)cc1	Pf growth 48h inconclusive, Pf growth 96h 11.7µM (no result: AMA1-RON2 inh)
Cc1cccc(NS(=O)(=O)c2ccc(C(=O)N3CC(C)OC(C)C3)cc2)c1C (stereo unspecified)	none (no result: NS1 function inh)
Cc1ccc(OCC(=O)Nc2cccc(S(=O)(=O)N3CCCCC3)c2)c([N+](=O)[O-])n1	HCV inh inconclusive, Pf growth 96h inconclusive
CN(C)/C=C1\C(=O)N(C)N=C1C(F)(F)F	none (no result: NS1 function inh)
CCOC(=O)C1=C(C)N(c2ccc(OC)cc2)C(=O)/C1=C\c1cccs1	HCV inh 13µM
CCN(c1ccccc1)S(=O)(=O)c1ccc(C(=O)NCc2ccco2)cc1	HCV inh inconclusive (no result: Pf growth 48h, Pf growth 96h, NS1 function inh)
CC1(C)CC(NC(=O)c2ccccn2)CC(C)(C)N1O	none
CCC[N+]1(CC#CC(O)(c2ccccc2)C2CCCCC2)CCCCC1 (stereo unspecified)	Pf growth 48h 1.65µM
C[n+]1ccc(/C=C/c2ccc(Br)cc2)cc1	Pf growth 48h 0.33µM, HCV inh inconclusive, Pf growth 96h 1.3µM
CSc1ncnc2c1ncn2CCCN1CCN(C(=O)C2CC2)CC1	none (no result: Pf growth 48h, HCV inh, Pf growth 96h, SARS PLP yeast, NS1 function inh)
CCCN1CCCc2cc(CN(CCCN3CCOCC3)C(=O)Nc3ccc(OCC)cc3)ccc21	Pf growth 96h 5.9µM, AMA1-RON2 inh 27µM (no result: Pf growth 48h)
CCn1ncc([N+](=O)[O-])c1C(=O)Nc1c(C)nn(Cc2ccc(F)cc2)c1C	none
COC(=O)C1=CN(Cc2cccs2)C=C(C(=O)OC)C1c1cccc(Cl)c1	Pf growth 48h 9.3µM, HCV inh inconclusive, Pf growth 96h inconclusive
Cc1nn(-c2ccccc2)c2sc(C(=O)NC3CCCCC3)cc12	Pf growth 48h inconclusive, HCV inh 2.5µM
Cc1oc2cc3oc(=O)c(CCC(=O)N4C[C@H]5C[C@@H](C4)c4cccc(=O)n4C5)c(C)c3cc2c1C	Pf growth 48h inconclusive, Pf growth 96h 2.94µM
COc1ccccc1C(=O)NCCOc1ccc(C(C)(C)C)cc1	Pf growth 48h inconclusive, Pf growth 96h 15µM
CC(Sc1nc2ccccc2c(=O)n1CC1CCCO1)C(=O)N(C)Cc1ccccc1 (stereo unspecified)	Pf growth 48h inconclusive, HCV inh inconclusive, Pf growth 96h 10.4µM (no result: NS1 function inh)
CCc1ccc2[nH]c(=O)c(CN(Cc3ccc4c(c3)OCO4)C(=O)c3ccco3)cc2c1	Pf growth 48h inconclusive, HCV inh inconclusive
C=CCN(c1ccccc1)S(=O)(=O)c1ccc2[nH]cc(C(=O)NCCOC)c(=O)c2c1	Pf growth 48h inconclusive, HCV inh inconclusive, Pf growth 96h 4.7µM, NS1 function inh inconclusive
COc1ccc(CNS(=O)(=O)c2c(C(=O)N3CCCCCC3)c(C)n(C)c2C)cc1	Pf growth 96h 3.29µM
COc1ccc2c(c1)C(C)CC(C)(C)N2C(=O)CSc1nc2ccccc2s1 (stereo unspecified)	Pf growth 48h inconclusive, HCV inh inconclusive, Pf growth 96h 10µM
COc1ccc(N(CC(=O)N2CCN(c3ccc(F)cc3)CC2)S(=O)(=O)c2c(C)noc2C)cc1	Pf growth 48h inconclusive, Pf growth 96h 1.9µM
COC(=O)C1=CN(c2cc(C)cc(C)c2)C=C(C(=O)OC)C1c1ccc(OC)c(O)c1	HCV inh inconclusive, Pf growth 96h inconclusive
O=C(Cc1ccc(Cl)cc1)NC1CCCCCC1	AMA1-RON2 inh inconclusive
CC(=O)N=Nc1[nH]c(N)c2ccccc12	none (no result: NS1 function inh)
CC(=O)Nc1ccccc1OCC(=O)NCC(F)(F)F	none (no result: NS1 function inh)
CC(=O)C1=C(O)C(=O)N(c2ccc(O)cc2)C1c1ccccc1Cl (stereo unspecified)	Pf growth 96h inconclusive
CCN(CC)CCNC(=O)c1ccc(NC(=O)Cc2ccccc2F)cc1	Pf growth 48h inconclusive
